# Active and inactive are the calls of the source. The calls were made as follows, unless noted: active = hit-call score of the fitted dose curve at least 0.9, where 1 is the maximum; inactive = score below 0.9.
# How the values were obtained:
# TTR (gene 7276) = assay: CCTE_GLTED_hTTR_0.5uM: CCTE's human Transthyretin (hTTR) Inhibition Assay, with 0.5uM TTR, Great Lakes Toxicology and Ecology Division (GLTED) Lab (AID 2284320)
# Summary of the method: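 Cell-free displacement assay in which human TTR at 0.5 uM was incubated with test chemical for 2 h. Displacement of the ANSA probe was read by fluorescence at 380 nm excitation/475 nm emission. Loss of signal was fitted in the positive direction versus DMSO.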
# [1] = Tanguay_ZF_120hpf_DP24: Oregon State University Tanguay Lab 24 Hour Post-fertilization zebrafish Assay for Delayed Development (AID 2284390)
# Summary of the method: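 Dechorionated 5D wild-type zebrafish embryos exposed statically from 6 hpf, one per well, 0.64% DMSO final, 28 C, sealed and dark. Developmental progression scored at 24 hpf by brightfield as binary present/absent; dead embryos excluded.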
# [2] = Tanguay_ZF_120hpf_CRAN: Oregon State University Tanguay Lab 120 Hour Post-fertilization zebrafish Assay for Craniofacial Malformation (AID 2284397)
# Summary of the method: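 Dechorionated Tropical 5D wild-type zebrafish embryos, one per well, were statically exposed from 6 to 120 hpf at 28C in 0.64% DMSO, with 5uM trimethyltin chloride as positive control. Craniofacial malformation was scored present/absent by brightfield microscopy, relative to DMSO.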
# [3] = Tanguay_ZF_120hpf_TCHR: Oregon State University Tanguay Lab 120 Hour Post-fertilization zebrafish Assay for Touch Responsive (AID 2284403)
# Summary of the method: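 Dechorionated Tropical 5D wild-type zebrafish embryos, one per well from 6 hpf, were statically exposed to 120 hpf at 28 °C (0.64% DMSO). Touch response was scored present/absent at 120 hpf and not scored in dead larvae.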
# SERPINA7 (gene 6906) = assay: CCTE_GLTED_hTBG: CCTE's human Thyroxine-binding Globulin (TBG) Inhibition Assay, Great Lakes Toxicology and Ecology Division (GLTED) Lab (AID 2284343; active = hit-call score of the fitted dose curve at least 0.9, where 1 is the maximum;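 also: active chemicals lower fluorescence versus DMSO baseline by displacing probe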)
# Summary of the method: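 Cell-free binding assay in which human TBG is incubated with test chemical for 2 hours and displacement of the fluorescent probe ANSA is read at 380 nm excitation/475 nm emission. Activity is fitted against DMSO as the negative control.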
structure (smiles),measurement,setting,value
NC(=O)C(F)(F)C(F)(F)C(F)(F)C(F)F,AC50,TTR (gene 7276),45.2 µM (active)
same,outcome,[1],inactive
same,outcome,[2],inactive
same,outcome,[3],inactive
FC(F)(F)C(F)(F)C(F)(F)CC1CO1 (configuration not stated),outcome,[1],inactive
same,outcome,[2],inactive
same,outcome,[3],inactive
CCOC(=O)CC(=O)C(F)(F)C(F)(F)F,AC50,TTR (gene 7276),49.8 µM (active)
same,outcome,[1],inactive
same,outcome,[2],inactive
same,outcome,[3],inactive
C=CC(=O)OCCC(F)(F)C(F)(F)C(F)(F)C(F)(F)F,outcome,TTR (gene 7276),inactive
same,outcome,[1],inactive
same,outcome,[2],inactive
same,outcome,[3],inactive
OCC(F)(F)C(F)(F)C(F)(F)C(F)(F)C(F)(F)C(F)(F)CO,AC50,TTR (gene 7276),11.2 µM (active)
same,outcome,[1],inactive
same,outcome,[2],inactive
same,outcome,[3],inactive
CO[Si](C)(CCC(F)(F)C(F)(F)C(F)(F)C(F)(F)C(F)(F)C(F)(F)F)OC,outcome,[1],inactive
same,outcome,[2],inactive
same,outcome,[3],inactive
O=C(O)C(F)(F)C(F)(F)C(F)(F)C(=O)O,outcome,[1],inactive
same,outcome,[2],inactive
same,outcome,[3],inactive
OCC(O)CC(F)(F)C(F)(F)C(F)(F)C(F)(F)C(F)(F)C(F)(F)C(F)(F)C(F)(F)F (configuration not stated),outcome,[1],inactive
same,AC50,[2],6.76 µM (active)
same,outcome,[3],inactive
CN(C(=O)C(F)(F)C(F)(F)C(F)(F)F)[Si](C)(C)C,outcome,[1],inactive
same,outcome,[2],inactive
same,outcome,[3],inactive
CCC(Cc1c(I)cc(I)c(N)c1I)C(=O)O (configuration not stated),AC50,SERPINA7 (gene 6906),43.1 µM (active)
C[Si](Cl)(Cl)CCC(F)(F)C(F)(F)C(F)(F)C(F)(F)C(F)(F)C(F)(F)F,outcome,[1],inactive
same,outcome,[2],inactive
same,outcome,[3],inactive
O=S(=O)(OCC(F)(F)F)C(F)(F)C(F)(F)C(F)(F)C(F)(F)F,AC50,TTR (gene 7276),1.4 µM (active)
same,outcome,[1],inactive
same,outcome,[2],inactive
same,outcome,[3],inactive
O=S(=O)(O)CCC(F)(F)C(F)(F)C(F)(F)C(F)(F)F,AC50,TTR (gene 7276),2.1 µM (active)
same,outcome,[1],inactive
same,outcome,[2],inactive
same,outcome,[3],inactive
CCc1cc(Cc2cc(CC)c(N)c(CC)c2)cc(CC)c1N,AC50,SERPINA7 (gene 6906),8.5 µM (active)
NS(=O)(=O)C(F)(F)C(F)(F)C(F)(F)C(F)(F)C(F)(F)C(F)(F)F,AC50,TTR (gene 7276),0.329 µM (active)
same,AC50,[1],57.6 µM (active)
same,outcome,[2],inactive
same,outcome,[3],inactive
O=S(=O)(Cl)C(F)(F)C(F)(F)C(F)(F)C(F)(F)C(F)(F)C(F)(F)C(F)(F)C(F)(F)F,AC50,TTR (gene 7276),0.234 µM (active)
same,outcome,[1],inactive
same,outcome,[2],inactive
same,outcome,[3],inactive
CNS(=O)(=O)C(F)(F)C(F)(F)C(F)(F)C(F)(F)C(F)(F)C(F)(F)C(F)(F)C(F)(F)F,AC50,TTR (gene 7276),1.34 µM (active)
same,outcome,[1],inactive
same,outcome,[2],inactive
same,outcome,[3],inactive
OCC(F)(F)C(F)(F)C(F)(F)C(F)(F)C(F)(F)C(F)(F)C(F)(F)C(F)(F)CO,AC50,TTR (gene 7276),2.78 µM (active)
same,outcome,[1],inactive
same,outcome,[2],inactive
same,outcome,[3],inactive
NC(=O)C(F)(F)C(F)(F)C(F)(F)F,outcome,[1],inactive
same,outcome,[2],inactive
same,outcome,[3],inactive
OC(O)C(F)(F)C(F)(F)F,outcome,[1],inactive
same,outcome,[2],inactive
same,outcome,[3],inactive
O=C(c1ccccc1)c1ccc(O)cc1O,AC50,SERPINA7 (gene 6906),9.12 µM (active)
FC(F)(F)C(F)(F)C(F)(F)C(F)(F)C(F)(F)C(F)(F)C(F)(F)CCI,AC50,TTR (gene 7276),22.5 µM (active)
same,outcome,[1],inactive
same,outcome,[2],inactive
same,outcome,[3],inactive
FC(F)(F)C(F)(F)C(F)(F)C(F)(F)C(F)(F)C(F)(F)CC[Si](Cl)(Cl)Cl,outcome,[1],inactive
same,outcome,[2],inactive
same,outcome,[3],inactive
COC(F)(C(F)F)C(F)(F)F (configuration not stated),outcome,[1],inactive
same,outcome,[2],inactive
same,outcome,[3],inactive

# Reference: PubChem BioAssay (EPA / NIEHS)
